The values that follow come from PubChem BioAssay (EPA / NIEHS).

Each structure is given as a SMILES string. Calls of active or inactive are those of the source. How the source made its calls: active means hit-call score of the fitted dose curve at least 0.9, where 1 is the maximum; inactive means score below 0.9.

Holding throughout (conditions): mRNA level, 48 h; actives raise or lower the signal
Read-out in test [1]: HGF (gene 3082)
Briefly: LTEA_HepaRG_HGF: Life Technologies and Expression Analysis (LTEA) Assay for Hepatocyte Growth Facto (HGF) using HepaRG (AID 2283505). A digest of the protocol:
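Read-out is HGF transcript level by qRT-PCR, normalized to three housekeeping genes, fitted bidirectionally against 0.5% DMSO vehicle. Human HepaRG cells received test chemicals for 48 h at up to 100 uM.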

Read-out in test [2]: Insulin Like Growth Factor 1 (IGF1), IGF1 (gene 3479)
Briefly: LTEA_HepaRG_IGF1: Life Technologies and Expression Analysis (LTEA) Assay for Insulin Like Growth Factor 1 (IGF1) using HepaRG (AID 2283506). A digest of the protocol:
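Cells are thawed, plated and cultured 48 h, then exposed in duplicate to chemical (highest 100 uM, half-log steps, 0.5% DMSO) for another 48 h. Total RNA is analysed by Fluidigm qRT-PCR for IGF1 expression relative to vehicle.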

Read-out in test [3]: Intercellular Adhesion Molecule 1 (ICAM1), ICAM1 (gene 3383)
Briefly: LTEA_HepaRG_ICAM1: Life Technologies and Expression Analysis (LTEA) Assay for Intercellular Adhesion Molecule 1 (ICAM1) using HepaRG (AID 2283507). In outline:
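Readout is qRT-PCR mRNA level, normalized to three housekeeping genes and fitted bidirectionally against 0.5% DMSO vehicle. Human HepaRG cultures received compound for 48 h, top concentration 100 uM with half-log dilutions.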

Read-out in test [4]: Interleukin 6 (IL6), IL6 (gene 3569)
Briefly: LTEA_HepaRG_IL6: Life Technologies and Expression Analysis (LTEA) Assay for Interleukin 6 (IL6) using HepaRG (AID 2283509). A digest of the protocol: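 Changes in IL6 mRNA, up or down relative to 0.5% DMSO controls, were derived from concentration-response curves in human HepaRG cells treated for 48 h at up to 100 uM, with ACTB, GAPDH and POLR2A as normalizers.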

Read-out in test [5]: Interleukin 6 Receptor (IL6R), IL6R (gene 3570)
Briefly: LTEA_HepaRG_IL6R: Life Technologies and Expression Analysis (LTEA) Assay for Interleukin 6 Receptor (IL6R) using HepaRG (AID 2283510).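 On AC50: TaqMan qRT-PCR signal normalized to ACTB GAPDH and POLR2A housekeeping genes.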 In outline: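 Cells were thawed, plated and cultured 48 h, then medium was changed to serum-free induction medium. Chemicals were added in duplicate (100 uM top, half-log steps, 0.5% DMSO) for 48 h. Lysates were analyzed by qRT-PCR for IL6R expression.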

Read-out in test [6]: Potassium channel subfamily K member 1 (KCNK1), KCNK1 (gene 3775)
Briefly: LTEA_HepaRG_KCNK1: Life Technologies and Expression Analysis (LTEA) Assay for Potassium channel subfamily K member 1 (KCNK1) using HepaRG (AID 2283511). In outline: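 Human HepaRG cultures receive test chemicals for 48 h in 0.5% DMSO, top concentration 100 uM with half-log dilutions. Induction or suppression of KCNK1 mRNA relative to DMSO is derived by bidirectional fitting of qRT-PCR data.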

Read-out in test [7]: Keratin 19 (KRT19), KRT19 (gene 3880)
Briefly: LTEA_HepaRG_KRT19: Life Technologies and Expression Analysis (LTEA) Assay for Keratin 19 (KRT19) using HepaRG (AID 2283512). In outline: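 KRT19 transcript levels, measured by Fluidigm qRT-PCR against three housekeeping genes, are fitted for gain or loss of signal relative to DMSO. Human HepaRG cells receive test chemicals (top 100 uM, half-log steps, 0.5% DMSO) for 48 hours.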

Read-out in test [8]: JUN Transcription Factor, JUN (gene 3725)
Briefly: LTEA_HepaRG_JUN: Life Technologies and Expression Analysis (LTEA) Assay for JUN Transcription Factor using HepaRG (AID 2283513). In outline:
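Read-out is JUN transcript level by TaqMan qRT-PCR, normalized to ACTB, GAPDH and POLR2A, after 48 h chemical treatment of HepaRG cells. Concentration-response spanned eight half-log points up to 100 uM in 0.5% DMSO.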

Read-out in test [9]: Lipase C (LIPC), LIPC (gene 3990)
Briefly: LTEA_HepaRG_LIPC: Life Technologies and Expression Analysis (LTEA) Assay for Lipase C (LIPC) using HepaRG (AID 2283514). A digest of the protocol:
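In this multiplexed gene-expression screen, human HepaRG cultures received test chemicals for 48 h across eight concentrations with 100 uM highest, in duplicate. Values reflect LIPC mRNA induction or suppression versus DMSO vehicle, from normalized qRT-PCR.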

Read-out in test [10]: Lipoprotein lipase (LPL), LPL (gene 4023)
Briefly: LTEA_HepaRG_LPL: Life Technologies and Expression Analysis (LTEA) Assay for Lipoprotein lipase (LPL) using HepaRG (AID 2283515). A digest of the protocol: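 Concentration-response testing used half-log steps from 100 uM in 0.5% DMSO on human HepaRG cells, 48 h, duplicate wells. Phenobarbital 1 mM served as induction control; LPL mRNA was normalized to ACTB, GAPDH, POLR2A.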

Read-out in test [11]: MicroRNA 122 (MIR122), gene 406906
Briefly: LTEA_HepaRG_MIR122: Life Technologies and Expression Analysis (LTEA) Assay for MicroRNA 122 (MIR122) using HepaRG (AID 2283516). Further: the transcript read is the microRNA miR-122. In outline:
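Human liver HepaRG cultures receive test chemicals for 48 h at eight half-log concentrations from 100 uM. Expression is quantified by qRT-PCR with ACTB/GAPDH/POLR2A normalization and fitted bidirectionally against 0.5% DMSO.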

Read-out in test [12]: matrix metalloproteinase-10 (MMP10), MMP10 (gene 4319)
Briefly: LTEA_HepaRG_MMP10: Life Technologies and Expression Analysis (LTEA) Assay for matrix metalloproteinase-10 (MMP10) using HepaRG (AID 2283517). A digest of the protocol: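 In differentiated HepaRG cultures kept in 0.5% DMSO, test chemicals act for 48 h over an eight-point range with a top dose of 100 uM. Expression is then quantified by TaqMan RT-PCR against ACTB, GAPDH and POLR2A.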

Read-out in test [13]: MYC, MYC (gene 4609)
Briefly: LTEA_HepaRG_MYC: Life Technologies and Expression Analysis (LTEA) Assay for MYC using HepaRG (AID 2283518). A digest of the protocol: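 HepaRG, ~100,000 cells/well, collagen I; 48 h plating; serum-free induction medium; 48 h dosing, duplicate, 100 uM top, half-log, 0.5% DMSO; total RNA → qRT-PCR MYC; gain/loss fit vs DMSO.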

Read-out in test [14]: matrix metalloproteinase-3 (MMP3), MMP3 (gene 4314)
Briefly: LTEA_HepaRG_MMP3: Life Technologies and Expression Analysis (LTEA) Assay for matrix metalloproteinase-3 (MMP3) using HepaRG (AID 2283519). In outline:
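Human liver HepaRG cultures received chemicals (top concentration 100 uM, 0.5% DMSO) for 48 h in duplicate. MMP3 mRNA induction or loss was then assessed via TaqMan qRT-PCR with housekeeping-gene normalisation.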

Read-out in test [15]: Paternally Expressed 10 (PEG10), PEG10 (gene 23089)
Briefly: LTEA_HepaRG_PEG10: Life Technologies and Expression Analysis (LTEA) Assay for Paternally Expressed 10 (PEG10) using HepaRG (AID 2283520).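 On AC50: PEG10 transcript by qRT-PCR normalised to ACTB GAPDH and POLR2A.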 A digest of the protocol:
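Human HepaRG cultures are dosed for 48 h across an eight-point half-log series starting at 100 uM, with 0.5% DMSO as vehicle and baseline. Gain or loss of PEG10 transcript is measured by qRT-PCR and fitted in both directions.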

Read-out in test [16]: Nuclear factor NF-kappa-B p105 subunit (Homo sapiens) (UniProt P19838)
Briefly: LTEA_HepaRG_NFKB1: Life Technologies and Expression Analysis (LTEA) Assay for Nuclear Factor Kappa B Subunit 1 (NFKB1) using HepaRG (AID 2283521).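 Further: TaqMan qRT-PCR transcript normalised to ACTB GAPDH and POLR2A housekeeping genes.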 A digest of the protocol:
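Differentiated human HepaRG cells were exposed for 48 h in serum-free induction medium to eight concentrations (top 100 uM, half-log steps, 0.5% DMSO), in duplicate. NFKB1 mRNA was measured by TaqMan qRT-PCR, normalized to ACTB/GAPDH/POLR2A, and fitted bidirectionally against DMSO.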

Read-out in test [17]: Protein phosphatase 2A (PPP2R4), PTPA (gene 5524)
Briefly: LTEA_HepaRG_PPP2R4: Life Technologies and Expression Analysis (LTEA) Assay for Protein phosphatase 2A (PPP2R4) using HepaRG (AID 2283522). A digest of the protocol:
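Cells were plated, cultured 48 h, switched to serum-free induction medium, then dosed for 48 h (8 points, max 100 uM, 0.5% DMSO). RNA was isolated and PPP2R4 expression measured by TaqMan qRT-PCR.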

Read-out in test [18]: Phosphatase and tensin (PTEN), PTEN (gene 5728)
Briefly: LTEA_HepaRG_PTEN: Life Technologies and Expression Analysis (LTEA) Assay for Phosphatase and tensin (PTEN) using HepaRG (AID 2283523). In outline: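 Expression of PTEN is quantified in the human liver line HepaRG following two days of dosing (top concentration 100 uM, half-log dilutions, 0.5% DMSO). Values derive from bidirectional curve fitting relative to DMSO controls.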

Read-out in test [19]: solute carrier (SLC22A1), SLC22A1 (gene 6580)
Briefly: LTEA_HepaRG_SLC22A1: Life Technologies and Expression Analysis (LTEA) Assay for solute carrier (SLC22A1) using HepaRG (AID 2283524). A digest of the protocol:
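Transcript induction or suppression of SLC22A1 in human HepaRG cultures is scored after 48 h chemical treatment, with DMSO (0.5%) as baseline for bidirectional fitting. Concentrations span eight half-log points topping at 100 uM.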

Read-out in test [20]: Insulin-like growth factor-binding protein 1 (IGFBP1), IGFBP1 (gene 3484)
Briefly: LTEA_HepaRG_IGFBP1: Life Technologies and Expression Analysis (LTEA) Assay for Insulin-like growth factor-binding protein 1 (IGFBP1) using HepaRG (AID 2283508). In outline:
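Thawed HepaRG cells are plated for 48 h, switched to serum-free induction medium, then dosed in duplicate for another 48 h (100 uM top, half-log steps). Lysates in RLT go to qRT-PCR, and gain or loss of signal is fitted relative to vehicle.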

Nuclear factor NF-kappa-B p105 subunit (Homo sapiens), sequence (P19838 whole entry, looked up): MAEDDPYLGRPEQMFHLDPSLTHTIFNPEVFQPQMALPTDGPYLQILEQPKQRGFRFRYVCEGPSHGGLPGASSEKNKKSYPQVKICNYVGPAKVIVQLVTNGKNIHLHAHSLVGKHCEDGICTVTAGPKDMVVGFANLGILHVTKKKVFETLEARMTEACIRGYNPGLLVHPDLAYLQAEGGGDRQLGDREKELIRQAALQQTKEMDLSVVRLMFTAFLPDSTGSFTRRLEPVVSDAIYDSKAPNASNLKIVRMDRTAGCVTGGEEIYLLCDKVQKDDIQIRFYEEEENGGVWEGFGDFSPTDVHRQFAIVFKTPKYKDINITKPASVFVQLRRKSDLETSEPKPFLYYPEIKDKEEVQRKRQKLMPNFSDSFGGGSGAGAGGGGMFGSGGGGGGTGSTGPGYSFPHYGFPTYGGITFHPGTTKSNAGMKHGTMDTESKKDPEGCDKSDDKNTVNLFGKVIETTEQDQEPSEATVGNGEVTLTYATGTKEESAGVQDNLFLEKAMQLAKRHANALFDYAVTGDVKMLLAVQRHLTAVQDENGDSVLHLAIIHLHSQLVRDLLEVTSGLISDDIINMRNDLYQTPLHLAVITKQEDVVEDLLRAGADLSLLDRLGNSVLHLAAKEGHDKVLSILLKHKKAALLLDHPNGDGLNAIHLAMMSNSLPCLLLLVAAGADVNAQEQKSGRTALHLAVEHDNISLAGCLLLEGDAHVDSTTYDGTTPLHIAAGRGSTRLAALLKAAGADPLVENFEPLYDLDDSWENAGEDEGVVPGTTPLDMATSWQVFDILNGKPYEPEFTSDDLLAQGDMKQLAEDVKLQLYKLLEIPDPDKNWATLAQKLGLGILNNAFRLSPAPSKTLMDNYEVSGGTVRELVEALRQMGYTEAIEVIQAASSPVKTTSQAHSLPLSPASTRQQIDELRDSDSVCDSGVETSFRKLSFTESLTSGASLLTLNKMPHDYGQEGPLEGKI

`CCSC(=O)N(CC)C1CCCCC1`: the outcome in [1], in test [2], in [3], in [4], in test [5] and in test [6] was inactive. The outcome in test [7], in test [8], in [9], in test [10], in [11] and in test [12] was inactive. Besides, the call in test [13], in [14], in [15], in test [16], in [17] and in test [18] was inactive. Moreover, the result in test [19] was inactive.
As to `CCCCCCCCOC(=O)c1ccccc1C(=O)OCCCCCCCC`, the outcome in [1], in [2], in test [3], in test [20], in test [4] and in test [5] was inactive. The call in test [6], in test [7], in test [8], in test [9], in test [10] and in [11] was inactive. In addition, the result in [12], in [13], in test [14], in test [15], in test [16] and in test [17] was inactive. Besides, the outcome in test [18] and in [19] was inactive.
Consider `CCNc1nc(NC(C)C)nc(SC)n1`, for which the molecule was called inactive in test [1], in [3], in test [4], in test [6], in test [8] and in test [10]. In addition, the result in test [11], in [12], in test [13], in test [14], in test [16] and in test [17] was inactive. For the same molecule, the outcome in [18] was inactive. For the same molecule, the AC50 in test [2] is 33.2 µM (active); in test [5], 11.7 µM (active); in test [7] it was 32.8 µM (active); in test [9], 61.1 µM (active); in [15] it was 12.4 µM (active); in test [19], 37.3 µM (active).
